# ELG1 DNA repair – inhibitors of ELG1-dependent DNA repair in HEK293T cells. HEK293T ELG1-luciferase reporter, luminescence, 16 h; DNA damage induced by 5-fluorouridine. Potency, µM (highest dose often 46.1 µM), for the others: at the top dose activity change, negative = inhibition, usual class: inhibitors. hit rate 2.3% among 330,000; also: % is scaled to controls: 0 for no effect and ±100 for the full control effect; nearly all actives have a fitted effect of over 55% in size
#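 Luminescence from the luciferase reporter, measured 30 min after ONE-Glo reagent at room temperature, was the read-out. Beforehand, 2,000 cells per well were exposed for 16 hr at 37 °C to 5-fluorouridine together with compound or vehicle.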
# Nrf2 ARE act – Nrf2 pathway activation; AREc32 ARE-luciferase reporter (MCF7-derived line), luminescence, 24 h; Potency, µM (top dose mostly 46.1 µM), without a hit: at the highest dose activation, usual class: activators; hit rate 0.31% among 410,000; AID 624171; also: % of control where 0% means no effect; nearly all actives have a fitted effect of over 65% in size
#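 AREc32 cells carrying an ARE-driven firefly luciferase reporter were seeded at 1000 cells/well in OPTI-MEM with 5% FBS, then exposed to compound for 24 hr at 37 deg C. Luminescence was read with Steady-Glo after 30 min at RT.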
# A549 viability – kills or reduces viability of A549 cells in Nrf2 counter-screen. A549 ARE-Fluc cells, CellTiter-Fluor viability, 18-24 h. Potency, µM (titrated, usually from 46 µM), without a hit: at the highest dose activity change, negative = cytotoxicity, most hits filed as inhibitors. hit rate 0.16% among 390,000. AID 504648; also: % is scaled to controls: 0 for no effect and ±100 for the full control effect
#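 Cytotoxicity counterscreen: CellTiter-Fluor fluorescence was measured in A549 ARE_Fluc cells after 18-24 h of compound exposure in a concentration series. The subsequent BugLite luminescent read reports ARE-luciferase activity.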
# Nrf2 inh – inhibitors of Nrf2 signaling | hit rate 2.1% among 360,000 | A549 ARE-Fluc reporter, luciferase luminescence, 18-24 h | AID 504444 | Potency, µM (top dose mostly 46 µM), for the others: at the top dose activity change, negative = inhibition, usual class: inhibitors; also: % is scaled to controls: 0 for no effect and ±100 for the full control effect; nearly all actives have a fitted effect of over 60% in size
#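 A549 ARE_Fluc cells (5000/well, 5% FBS OPTI-MEM) pre-incubated 2 h, then treated with compounds 18-24 h at 37C/5% CO2 in concentration-response. CellTiter-Fluor viability read first; BugLite luciferase luminescence after 15 min at room temperature gives Nrf2 activity.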
# An asterisk follows results filed as active; ? = inconclusive; · = no result shown. Only some compounds are listed: those with a hit (about 3.7% of all), similar ones and a draw of the others. Calls follow the shape of the dose curve; as a rule, active = well fitted curve in the direction sought with a large enough effect; inconclusive = small, poorly fitted or top-dose-only effect, or another doubt; inactive = no such curve, though single readings can be large; an effect the other way counts as inactive or inconclusive. Potency is read from the fitted curve at half-maximal effect.
SMILES,ELG1 DNA repair,Nrf2 ARE act,A549 viability,Nrf2 inh
Cc1ccc(S(=O)(=O)Nc2ccc(NS(=O)(=O)c3ccc(C)cc3)c3ncccc23)cc1,·,·,-6%,?
Cc1[nH]c2ccccc2c(=O)c1C(=O)/C=C/c1ccccc1,8.2µM*,?,?,18µM*
COc1ccc2oc(=O)c(-c3csc(Nc4ccc(O)cc4)n3)cc2c1,9.2µM*,11%,-22%,-10%
Clc1ccc(CSc2nnc(Cn3cnc4ccccc43)o2)cc1,-14%,-1%,-14%,8.2µM*
CCc1ccc(/C=N/NC(=O)c2cc(-c3ccccc3OC)nc3ccccc23)s1,18µM*,1%,-6%,-1%
Clc1ccc(CN2CCN(c3ncnc4scc(-c5cccs5)c34)CC2)cc1,23µM*,2%,-4%,?
COc1ccccc1S(=O)(=O)Cc1ccc(C(=O)N2CCN(c3ccc(C)cc3)C(C)C2)o1 (stereo not drawn),21µM*,-3%,7%,-18%
O=C(Nc1ccccc1F)Nc1cccc2ccc(O)cc12,13µM*,?,-5%,17%
CCOC(=O)N1CCN(C(=O)CCCCCn2c(=S)[nH]c3cc4c(cc3c2=O)OCO4)CC1,?,-1%,10%,?
COc1ccc(OC2C(=O)N(CCc3ccc(OC)c(OC)c3)C2c2ccc3c(c2)OCO3)cc1 (stereo not drawn),18µM*,2%,-15%,?
COc1ccc(OC)c(CC(=O)N2CCc3cc(OC)c(OC)cc3C2)c1,-8%,2%,11%,-4%
C[C@@H]1C[C@H]2[C@@H]3CCC4=CC(=O)C=C[C@]4(C)[C@@]3(F)[C@@H](O)C[C@]2(C)[C@@]1(O)C(=O)COP(=O)(O)O,10%,-1%,-2%,0.023µM*
N#C/C(=C/c1ccccc1[N+](=O)[O-])c1nc(C2CC2)cs1,?,11µM*,-1%,?
COc1ccccc1NC(=O)C(=O)NCC(c1ccc2c(c1)OCO2)N1CCN(C)CC1 (stereo not drawn),·,6%,-1%,·
Cc1c(C(=O)NCc2cccs2)oc2ccc(S(=O)(=O)N3CCOCC3)cc12,10µM*,1%,2%,0%
Cc1ccc(C)c(OCCn2cc(/C=C(/C#N)C(=O)NCC3CCCO3)c3ccccc32)c1 (stereo not drawn),15µM*,3%,?,?
CN(Cc1ccccc1)C(=O)C1(C)CCN1C(=O)Cc1ccc(Cl)cc1Cl (stereo not drawn),·,0%,·,·
CC(C)CNC(=O)c1cccc(NC(=O)COc2ccc([N+](=O)[O-])cc2)c1,21µM*,-1%,-9%,?
Cc1cccc(CCNC(=O)C2CCCN(c3ncnc4c3nc3n4CCCCC3)C2)c1 (stereo not drawn),?,0%,0%,-23%
COc1ccc(OC)c(S(=O)(=O)Nc2cccc3c(O)cccc23)c1,·,1%,0%,6%
COc1ccc(C(=O)Cn2nnc(-c3ccccc3NC(=O)c3ccco3)n2)cc1,?,1%,?,18µM*
CCN(CC)S(=O)(=O)c1ccc(N2CCN(c3ccccc3O)CC2)nc1,-20%,2%,-1%,18µM*
O=S(=O)(c1ccccc1)N1CCN(c2ccnc3cc(Cl)ccc23)CC1,?,2%,-19%,23µM*
CCO[C@H]1OC(C(N)=O)=C[C@@H](C(C)(C)C)[C@@H]1CCCO,·,-1%,-1%,-13%
COc1ccc(CN(C)C(=O)COC(=O)c2c(C)nn(-c3ccc(F)cc3)c2Cl)cc1,13µM*,4%,-2%,?
SMILES,ELG1 DNA repair,Nrf2 ARE act,A549 viability,Nrf2 inh
CN(C)/C=N/c1c(C#N)cnn1-c1ncnc2sc(-c3ccccc3)cc12,18µM*,?,-7%,-8%
Cc1cc(C)c(NC(=O)C(=O)NCCc2csc(-c3ccc(F)cc3)n2)c(C)c1,·,0%,-17%,·
COc1ccc(N2CCN(C(=O)C3CCCN(S(=O)(=O)c4ccc(C)cc4)C3)CC2)cc1 (stereo not drawn),21µM*,-1%,-8%,?
C=CCN(c1ccccc1)S(=O)(=O)c1cc(C(=O)NC2=NCCS2)ccc1Cl,21µM*,-1%,5%,3%
COc1cccc(Nc2ncccc2C(=O)Nc2ccccc2)c1,?,2%,?,21µM*
Cc1nc2ccccc2c(=O)n1NC(=O)c1c(O)c2c(n(CC(C)C)c1=O)CCCC2,-11%,-1%,?,?
COc1cc(/C=C/c2ccc3cccc([N+](=O)[O-])c3n2)ccc1OCC#N,23µM*,40%,-15%,-14%
COc1ccccc1N1CCN(C(=O)CSc2nnc3n2C(C)(C)Cc2ccccc2-3)CC1,9.2µM*,0%,0%,?
CC(=O)N1CCc2c(sc(NC(=O)CSc3ccccc3)c2-c2nc3ccccc3s2)C1,·,-1%,?,?
O=C(C1CCC(Cn2c(=O)c3sccc3n(Cc3ccccc3F)c2=O)CC1)N1CCOCC1 (stereo not drawn),·,5%,8%,-6%
CN(Cc1ccc(F)cc1)C(=O)c1cccc(S(=O)(=O)N2CCN(Cc3ccccc3)CC2)c1,-7%,0%,1%,?
O=C(Nc1cc2c(cc1C(=O)c1cccc(Br)c1)OCCO2)c1ccccc1F,·,-2%,-8%,-10%
Cc1ccc(Cc2c(C)nn(-c3nc(C)c(C(=O)N4CCCCC4C)s3)c2C)cc1 (stereo not drawn),·,0%,5%,16%
CC(C)c1cc2c(s1)c1cnn(Cc3ccccc3F)c(=O)c1n2C,·,·,-3%,?
C[C@H]1CN([C@@H](C)CO)C(=O)CCCn2nncc2CO[C@@H]1CN(C)S(=O)(=O)c1cccc(F)c1,·,-1%,·,·
Cc1cc(C)cc(NC(=S)NCc2cccs2)c1,0%,3%,?,23µM*
O=C1CC(c2ccccc2)CC(O)=C1C=Nc1ccccc1O (stereo not drawn),7%,14µM*,1%,-16%
O=C(Nc1nc(-c2ccccn2)cs1)c1cccc(-n2cnnn2)c1,?,0%,-7%,7.3µM*
Cn1cnc(S(=O)(=O)N2CCCC(c3cc(C(=O)Nc4ccc(F)c(Cl)c4)no3)C2)c1 (stereo not drawn),·,10%,·,·
Cc1cccc(-c2nc(Nc3ccc(N4CCOCC4)cc3)c3ccccc3n2)c1,23µM*,6%,-2%,-5%
O=C(CSc1nncc(=O)[nH]1)NC1CCCCC1,25%,0%,2%,7%
CCCC/C=C/[C@H](c1ccccc1)[C@H](CO)Cc1ccc([N+](=O)[O-])cc1,·,·,-19%,?
Cc1cccc(C(=O)Nc2scc(-c3ccc(Br)cc3)c2C(=O)O)c1,·,-1%,-15%,12µM*
CC1=NN(c2nc3ccccc3[nH]2)C(=O)C1Cc1ccccc1 (stereo not drawn),?,7%,-27%,23µM*
Cc1ccc(C)c(Cn2c(-c3cccs3)nc3ccccc32)c1,·,7%,?,23µM*
CC1(C)CC(NS(=O)(=O)c2ccc3ccccc3c2)CC(C)(C)N1,-3%,4%,4%,0%
COc1ccc(/C=C2\SC(N3CCc4ccccc4C3)=NC2=O)cc1,-2%,0%,-5%,0%
COc1ccc(C(=O)N2CCN(c3ccc([N+](=O)[O-])c(-n4nc(C)cc4C)c3)CC2)cc1,-5%,0%,-26%,2%

# Bioassay records as filed in PubChem.
